Measurements reported in PubChem BioAssay AID651871 (Sanford-Burnham Center for Chemical Genomics, 2012).

test system: HL-1; experiment: protection of cardiomyocytes from stress damage, SAR follow-up, cell-based, panel, H9c2 and HL-1, ATP luminescence, set 2 (AID 651871); conditions: H9c2/HL-1 cardiomyocytes, 2-deoxyglucose stress, with 2-deoxyglucose, run 15, at 79 µM (top of the series);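 note: cells exposed to stressor for 2 h before ATP readout; reference of the scale not given here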

**Q.** With `COc1ccc2c(c1OC)C(=O)N1c3ccccc3C(=O)N(Cc3cccc(Cl)c3Cl)C21` (stereo not drawn) as the compound, how does the activity (protection/inhibition) read?
**A.** -12.5%

**Q.** With `COc1ccc2nc(-c3cc(OC)c(OC)c(OC)c3)cc(C(=O)NCC(=O)Nc3ccc(C(C)=O)cc3)c2c1` as the compound, how does the activity (protection/inhibition) read?
**A.** 56%

**Q.** How did the activity (protection/inhibition) turn out when `CCOC(=O)c1cccc(NC(=O)CNC(=O)c2cc(-c3cc(OC)c(OC)c(OC)c3)nc3ccccc23)c1` was run?
**A.** 87.5%
